# Screening data (PubChem)
# A selection: hits, their analogues and other compounds. The true share with any hit is near 19%.
# DT40 TDP1 CPT – qHTS for Inhibitors of human tyrosyl-DNA phosphodiesterase 1 (TDP1): qHTS in cells in presence of CPT. chicken DT40 Tdp1-/-;hTDP1 cells + 20 nM CPT, ATP luminescence, 48 h. Potency, µM (highest dose often 46.2 µM), actives largely listed as inhibitors. AID 686979, 2013. 420,000 tested, 12% active; also: nearly all actives have a fitted effect of over 55% in size
#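 Cell growth measured by CellTiter-Glo luminescence after a minimum 48 h, 37 C compound exposure with 20 nM CPT in Tdp1-knockout DT40 cells stably expressing hTDP1, seeded 400/well; qHTS titration format.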
# HT1080-NT tox – qHTS for induction of synthetic lethality in tumor cells producing 2HG: qHTS for the HT-1080-NT fibrosarcoma cell line; HT-1080-NT fibrosarcoma viability, CellTiter-Glo ATP luminescence, 48 h; Potency, µM (series often up to 46.1 µM), most hits filed as cytotoxic; 360,000 tested, 1.6% active; AID 686970, 2013;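 also: NT is the 2HG producing partner of a matched IDH1 knockdown line; nearly all actives have a fitted effect of over 55% in size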
#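 Read-out is CellTiter-Glo luminescence after 10 minutes at room temperature, following 48 hours' compound treatment of HT-1080-NT cells (750 cells/well, RPMI, 5% FBS, 37 degrees C).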
# HT1080 IDH1KD tx – qHTS for induction of synthetic lethality in tumor cells producing 2HG: qHTS for the HT-1080-IDH1KD cell line | AID 686971, 2013 | 360,000 tested, 2% active | Potency, µM (series often up to 46.1 µM), actives largely listed as cytotoxic | HT-1080 IDH1 knockdown viability, ATP luminescence, 48 h
#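 In this qHTS, HT-1080 cells depleted of IDH1 are exposed for 48 h at 37 °C to compound titrations. Toxicity is scored from CellTiter-Glo luminescence, with DMSO as full viability and medium alone as none.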
# DT40 TDP1 no CPT – qHTS for Inhibitors of human tyrosyl-DNA phosphodiesterase 1 (TDP1): qHTS in cells in absence of CPT; DT40 Tdp1-/- hTDP1 cells, no CPT, ATP luminescence, 48 h; Potency, µM (top dose mostly 46.2 µM), hits mostly inhibitors; 420,000 tested, 15% active; AID 686978, 2013; also: nearly all actives have a fitted effect of over 55% in size
#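 Camptothecin absent (DMSO only). Human TDP1-complemented DT40 knockout cells, 400 cells/well, 37 °C for minimum 48 hr; ATP measured via CellTiter-Glo, 30 min dark incubation, luminescence.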
# IL1B secr inh – qHTS for Inhibitors of Inflammasome Signaling: IL-1-beta AlphaLISA Primary Screen | AID 743279, 2014 | 360,000 tested, 4.7% active | THP-1 LPS/ATP IL-1B secretion, AlphaLISA, 16 h; stronger effect = lower value | activity change, % at 57.5 µM; in the data active = activity change below about -50%; inconclusive = mostly about -30% to -49%
#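 THP-1 cells pretreated 1 hr with compounds (up to 57.5 uM final), then stimulated with LPS (250 ng/mL final) plus ATP (1.25 mM final); secreted IL-1B measured by AlphaLISA after 16 hr, decreased signal indicating inhibition.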
# Numbers stand for hits; 0 = inactive; ? = inconclusive; - = no result shown; ! = a repeat was not active; [ ] = dose if it differs, or a comment. Unless noted, calls follow the shape of the dose curve; as a rule, active = well fitted curve in the direction sought with a large enough effect; inconclusive = small, poorly fitted or top-dose-only effect, or another doubt; inactive = no such curve, though single readings can be large; an effect the other way counts as inactive or inconclusive.
SMILES,DT40 TDP1 CPT,HT1080-NT tox,HT1080 IDH1KD tx,DT40 TDP1 no CPT,IL1B secr inh
COc1ccccc1-c1cc(C(F)(F)F)nc(S(=O)(=O)CCCC(=O)NC(C)C)n1,2.3µM,5.8µM,5.8µM,3.3µM,-98
COc1ccccc1-c1nc(SCC(=O)c2ccccc2)n[nH]1,?,-,-,16µM,-
COCCNc1nc(CSc2ccccc2)nc2sc(C)c(C)c12,?,0,0,?,0
CN1CCN(C(c2ccc(F)cc2)c2sc3nc(-c4ccco4)nn3c2O)CC1 (stereo not drawn),0,-,-,0,-
COc1ccccc1CC(=O)Nc1cc(S(=O)(=O)N2CCOCC2)ccc1N1CCOCC1,0,0[9.24 µM],0,0,0
O=C(c1ccc(Cl)c([N+](=O)[O-])c1)N1CCN(Cc2ccc3c(c2)OCO3)CC1,0,0,0,?,-75.6
CC(=O)OCC1OC(n2ccc3ccccc32)C(OC(C)=O)C(OC(C)=O)C1OC(C)=O (stereo not drawn),?,0,0,?,0
CCCCN(C)C(=O)C1CCCN(S(=O)(=O)c2ccc3c(c2)CC(C)N3C(=O)C2CC2)C1 (stereo not drawn),?,0,0,?,0
O=C(O)c1ccc2c3c(ncnc13)-c1ccccc1C2=O,23µM,?,?,23µM,0
COc1ccc(C(=O)OC(C)C(=O)NCC2CCCCC2)cc1S(=O)(=O)N1CCOCC1 (stereo not drawn),0,0,0,0,0
O=C(NCCc1ccccc1)c1nn(-c2ccccc2F)nc1CO,?,-,-,0,-
O=C1NC(=S)S/C1=C/c1ccc(N2CCOCC2)o1,?,0,0,?,0
O=C(Nc1cccc(S(=O)(=O)N2CCCC2)c1)c1ccc2c(=O)n3c(nc2c1)CCCCC3,15µM,0,0,16µM,-62
Cc1ccc(-c2c3c([nH]c(=S)c2C#N)CCCC3)o1,23.1µM,0,0,?,0
O=C(/C=C/N1CCOCC1)c1ccc(-c2ccccc2)cc1,?,0,0,21µM,0
CC(=O)Nc1cc(-c2ccc(Cl)cc2)[nH]n1,?,0,0,?,0
COc1c(O[C@@H]2O[C@H](CO)[C@@H](O)[C@H](O)[C@H]2O)cc2c(c1OC)-c1ccc(SC)c(=O)cc1C(NC(C)=O)CC2 (stereo partly drawn),0,?,?,0,0
CC(=O)C(Sc1nc(N(C)C)nc(N(C)C)n1)C(=O)Nc1ccccc1 (stereo not drawn),0,0,0,0,0
CCSc1ccc([C@@H]2[C@H]3C(=O)N(CC)C(=O)[C@H]3[C@]3(C(=O)OC)CCCCN23)cc1OC,?,0,0,16µM,0
COCC(=O)N1CCC(Oc2ccc(C(=O)N3CCCCCC3)cc2)CC1,0,0,0,0,0
COc1cc(C2Nc3ccc4ncccc4c3C3=C2C(=O)CCC3)ccc1O (stereo not drawn),5.8µM,?,5.8µM,3.66µM,0
c1ccc(Nc2ncnc3c2oc2ccccc23)cc1,10µM,0,0,?,0
CCOc1ccccc1/C=N/Nc1ccccc1[N+](=O)[O-],0,0,0,0,0
O=C(Nc1cccc(Cl)c1)Nc1nccs1,?,0,0,16.4µM,0
CCN(CC)S(=O)(=O)c1ccc(N2CCOCC2)c(NC(=O)Cc2ccccc2)c1,0,0,0,0,0
SMILES,DT40 TDP1 CPT,HT1080-NT tox,HT1080 IDH1KD tx,DT40 TDP1 no CPT,IL1B secr inh
N#Cc1c(-c2ccccc2)nc(SCc2ccc(Cl)cc2)[nH]c1=O,0,0,0,0,-54.3
COc1ccc(OC)c(Nc2nc(-c3ccccc3O)nc3ccccc23)c1,0,0,0,?,0
COc1ccc(C2=NC(C)(C)N(CC(=O)Nc3cccc(C)c3)C2=O)cc1,4.6µM,-,-,3.7µM,-
CN1CCN(C(=O)c2cnn(-c3cccc(Cl)c3)c2C2CCN(C(=O)OC(C)(C)C)CC2)CC1,0,-,-,0,-
OC1(c2cccnc2)CCN(Cc2ccc3c(c2)CN(Cc2ccc(Cl)cc2)CCO3)CC1,0[9.04 µM],-,-,0,-
CCCn1nnc(NC(=S)NC(=O)C(C)(C)C)n1,?,0,0,?,0
CC(=O)c1ccc(OCC(=O)NC(=O)NC2CCCCC2)cc1,23.1µM,0,0,16.4µM,0
COc1cc(/C=C2\SC(=S)N(NC(=O)c3ccc(O)c(OC)c3)C2=O)ccc1O,0,0,0,0,0
COc1ccccc1-n1c(=O)[nH]c2c(C(N)=O)nc(-c3cccnc3)nc21,?,0,0,21µM,0
c1ccc(-c2ccccc2OCCN2CCCC2)cc1,0,0,0,0,?
N=c1ccn(Cc2ccc(F)cc2)cc1,?,?,0,10.3µM,0
c1ccc(-c2nnc3sc(CN4CCc5ccccc54)cn23)cc1,21µM,-,-,?,0
COc1ccccc1NC(=O)COC(=O)CC(C)(C)CC1=NS(=O)(=O)c2ccccc2N1,23.1µM,0,0,?,0
O=C1CCCC2=C1C(c1ccccc1)CC(=O)N2c1ccc(F)cc1F (stereo not drawn),0,0,0,0,0
CCN1C(=O)[C@H]2[C@@H](c3ccc(SC4CCCCC4)c(OC)c3)N3CCCC[C@@]3(C(=O)OC)[C@H]2C1=O,?,0,?,23µM,0
Cc1ccc(NC(=O)CSc2nsc(SCC(=O)Nc3ccc(C)cc3C)c2C#N)c(C)c1,?,0,0,?,0
O=C1c2ccccc2C(Nc2ccc3c(c2)OCO3)N1Cc1ccc2c(c1)OCO2 (stereo not drawn),?,0,0,14.6µM,0
CC(C)CC1Nc2ncnc(N3CCN(c4ccccn4)CC3)c2N(Cc2ccc(Cl)cc2)C1=O (stereo not drawn),?,?,?,23µM,-70!
CCN(C(=O)COC(=O)c1cccnc1SC)c1c(N)n(Cc2ccccc2)c(=O)[nH]c1=O,0,0,0,0,0
CCc1ccc(C(C(=O)NC2CCCCC2)N(C(=O)c2csnn2)C2CC2)cc1 (stereo not drawn),16.4µM,0,0,?,0
O=C(Nn1c(C2CCCCC2)nc2ccccc2c1=O)c1ccc([N+](=O)[O-])cc1,0,?,0,0,0
Cc1ccc2cccc(OCCCOc3ccccc3F)c2n1,?,0,0,?,-56
